MBD2 DNA inh: inhibitors of human MBD2 binding to methylated oligonucleotide; AID 686964; inhibition, % at 4.4 µM; TR-FRET; 370,000 compounds, 0.31% hits; in the data active = inhibition above about 13%
Rin1 Abl inh: blocks binding of human Rin1 to Abl; inhibition, % at 7.35 µM; TR-FRET Rin1/Abl binding, biochemical; 360,000 compounds, 0.4% hits; P00519+Q13671; AID 588664; in the data active = inhibition above about 5%, passing the limit was not always enough
Target sequence (P00519 whole entry, looked up): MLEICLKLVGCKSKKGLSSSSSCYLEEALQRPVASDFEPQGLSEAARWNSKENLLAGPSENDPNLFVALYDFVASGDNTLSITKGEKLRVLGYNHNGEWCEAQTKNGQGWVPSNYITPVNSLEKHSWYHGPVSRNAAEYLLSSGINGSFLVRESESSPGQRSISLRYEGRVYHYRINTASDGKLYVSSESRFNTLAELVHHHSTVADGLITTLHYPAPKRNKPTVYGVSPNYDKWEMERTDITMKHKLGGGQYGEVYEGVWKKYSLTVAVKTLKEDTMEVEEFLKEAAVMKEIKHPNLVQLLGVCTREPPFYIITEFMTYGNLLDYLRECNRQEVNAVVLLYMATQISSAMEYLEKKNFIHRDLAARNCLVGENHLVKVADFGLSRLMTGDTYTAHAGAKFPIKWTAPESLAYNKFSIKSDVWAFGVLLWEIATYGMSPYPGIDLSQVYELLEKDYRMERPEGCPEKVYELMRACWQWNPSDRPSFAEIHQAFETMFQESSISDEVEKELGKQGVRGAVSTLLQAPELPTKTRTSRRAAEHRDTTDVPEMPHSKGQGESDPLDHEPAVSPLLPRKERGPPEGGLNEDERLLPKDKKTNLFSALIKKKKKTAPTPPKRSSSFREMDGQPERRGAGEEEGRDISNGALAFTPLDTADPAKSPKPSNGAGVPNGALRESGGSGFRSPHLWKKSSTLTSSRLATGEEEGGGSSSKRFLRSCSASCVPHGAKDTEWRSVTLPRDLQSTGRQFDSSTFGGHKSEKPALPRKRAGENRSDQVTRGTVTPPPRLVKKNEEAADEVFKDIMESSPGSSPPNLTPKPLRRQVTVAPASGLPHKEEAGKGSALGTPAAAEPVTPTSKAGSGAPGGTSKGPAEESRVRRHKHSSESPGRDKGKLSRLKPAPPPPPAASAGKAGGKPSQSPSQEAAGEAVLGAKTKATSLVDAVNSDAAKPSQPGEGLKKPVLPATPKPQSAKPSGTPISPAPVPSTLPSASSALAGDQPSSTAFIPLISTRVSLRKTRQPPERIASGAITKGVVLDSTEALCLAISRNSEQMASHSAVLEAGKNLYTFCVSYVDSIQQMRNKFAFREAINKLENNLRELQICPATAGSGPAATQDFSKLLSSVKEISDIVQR
Target sequence (Q13671 whole entry, looked up): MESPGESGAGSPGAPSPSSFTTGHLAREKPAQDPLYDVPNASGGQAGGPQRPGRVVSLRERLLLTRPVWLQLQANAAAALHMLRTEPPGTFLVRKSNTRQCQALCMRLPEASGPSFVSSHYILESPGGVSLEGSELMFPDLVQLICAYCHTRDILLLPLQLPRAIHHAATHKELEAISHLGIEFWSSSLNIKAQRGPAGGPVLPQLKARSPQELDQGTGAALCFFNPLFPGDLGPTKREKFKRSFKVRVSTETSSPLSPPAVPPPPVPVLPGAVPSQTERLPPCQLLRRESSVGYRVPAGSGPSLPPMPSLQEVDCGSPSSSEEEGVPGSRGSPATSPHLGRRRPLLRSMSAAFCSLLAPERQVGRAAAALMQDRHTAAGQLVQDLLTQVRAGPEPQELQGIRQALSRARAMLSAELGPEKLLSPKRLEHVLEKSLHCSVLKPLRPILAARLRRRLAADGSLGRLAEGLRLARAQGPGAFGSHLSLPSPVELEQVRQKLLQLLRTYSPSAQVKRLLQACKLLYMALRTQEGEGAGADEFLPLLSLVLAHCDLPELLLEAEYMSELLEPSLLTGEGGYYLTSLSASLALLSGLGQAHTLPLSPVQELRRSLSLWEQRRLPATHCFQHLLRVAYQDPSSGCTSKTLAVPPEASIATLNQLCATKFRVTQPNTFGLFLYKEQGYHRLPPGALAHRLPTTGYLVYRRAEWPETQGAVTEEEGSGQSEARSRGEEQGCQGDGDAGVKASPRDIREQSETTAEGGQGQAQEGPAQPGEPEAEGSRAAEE
UHRF1 MBD2 ctr: blocks human UHRF1 binding to methylated DNA | inhibition, % at 4.4 µM | UHRF1 binding to methylated oligo, TR-FRET | 370,000 compounds, 0.75% hits | AID 687016 | Q96T88; in the data active = inhibition above about 21%;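 also: UHRF1 SRA domain binding a hemimethylated CpG hairpin DNA probe; 0% = median of test compound wells and 100% = reference inhibitor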
LEDGF integ inh: blocks HIV-1 LEDGF/p75-dependent DNA integration | inhibition, % at 3.7 µM | TR-FRET IN-LEDGF/p75 DNA integration, Eu/Cy5 | 370,000 compounds, 0.64% hits;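 active = inhibition above the screen-wide mean plus 3 SD, cut at about 13% in these data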;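 also: signal is the Cy5 over europium emission ratio at 671 and 618 nm; 0% = plate median of compound wells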
TCR-CD3 inh: human TCR-CD3 binding inhibition; TAMRA-labeled TCR probe fluorescence, biochemical; inhibition, % at 9.4 µM; AID 651800; 360,000 compounds, 0.37% hits; in the data active = inhibition above about 19%;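 also: recombinant mutant TCR 2C K166C tagged with TAMRA read by polarization; 0% = receptor in buffer alone and 100% = receptor with positive control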
IN multimer act: counter-screen for LEDGF/p75 integration inhibitors: HIV-1 integrase multimerization activators. shares compounds with LEDGF integ inh. TR-FRET HIV-1 integrase multimerization, biochemical. activation, % at 7.7 µM. 2,000 compounds, 17% hits; in the data active = activation above about 8.9%
TRFRET interf: counter-screen for LEDGF/p75 integration inhibitors: TR-FRET optical interference | shares compounds with LEDGF integ inh | TR-FRET optical interference counterscreen, HIV-1 IN multimerization | inhibition, % at 7.7 µM | 2,000 tested, under 10 active;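 active = inhibition above the mean over all tested compounds plus 3 SD, which no compound reached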;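 also: 0% = integrase with antibodies and DMSO and 100% = antibodies without integrase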
IN-LEDGF confirm: confirmation of HIV-1 LEDGF/p75-dependent integration inhibitors | AID 1053136 | shares compounds with LEDGF integ inh | 2,000 compounds, 36% hits | inhibition, % at 3.7 µM | TR-FRET LEDGF/p75-dependent HIV-1 integration, biochemical; in the data active = inhibition above about 14%
* = called active by the depositor; / = not tested or not shown. Hits are enriched below; roughly 2% of the tested compounds scored in any of these assays.

SMILES | MBD2 DNA inh | Rin1 Abl inh | UHRF1 MBD2 ctr | LEDGF integ inh | TCR-CD3 inh | IN multimer act | TRFRET interf | IN-LEDGF confirm
CC(Cc1ccccc1)NC(=O)CN1C(=O)c2ccccc2S1(=O)=O (stereo not drawn) | 2 | -1 | -4 | 82* | 4 | 1 | -3 | -5
COc1ccc(CNc2ccc(N3CCN(C(C)=O)CC3)cc2)cc1OC | -4 | -1 | -1 | 15* | -3 | 4 | -19 | 0
COc1ccc(/C=N/Nc2nnc(C)n2N)cc1OC | 3 | -4 | 8 | 48* | 2 | 0 | -1 | -14
NC(=S)NN=Cc1nccc2c(N)cccc12 | -12 | 1 | -8 | 20* | 4 | 15* | -75 | 17*
O=C(N/N=C\C=C\c1ccc([N+](=O)[O-])o1)c1cccs1 | 9 | -3 | 43* | 36* | 9 | 11* | -38 | 57*
O=C(OCCN1CCN(C2CN(Cc3cn(Cc4ccccc4C(F)(F)F)nn3)S(=O)(=O)C2)CC1)c1cc2ccccc2o1 (stereo not drawn) | 4 | / | 7 | -2 | / | / | / | /
Cn1c(SCc2c(Cl)cccc2Cl)nnc1-c1ccc2nonc2c1 | 2 | -2 | 2 | -4 | -2 | / | / | /
COc1ccc(OC)c(S(=O)(=O)Oc2ccc(N)c3ccccc23)c1 | -10 | -4 | -4 | 14* | -9 | 4 | -15 | -1
CN(C)CCN=Cc1c(O)n(-c2ccc(S(=O)(=O)N3CCOCC3)cc2)c(=O)c2ccccc12 | -2 | 0 | -2 | 1 | 4 | / | / | /
Oc1ccc(N=Nc2cccc(C(F)(F)F)c2)cc1C=Nc1ccc(N2CCOCC2)cc1 | -3 | -1 | -4 | 14* | -2 | -1 | 3 | 14*
CN1C2=N[C@@H](c3ccc4c(c3)OCO4)CC(=O)N2/C(=C\c2ccccc2)[C@@H]1c1ccccc1 | -3 | / | 2 | 0 | / | / | / | /
CC(C)n1cnnc1SCC(=O)NNC(=O)COc1ccc(Cl)cc1 | 1 | 1 | -3 | -2 | 2 | / | / | /
COc1ccc(-c2cc(C(=O)Nc3cccc(O)c3)no2)cc1 | -4 | 0 | 1 | 38* | 7 | 1 | -4 | -7
COC(=O)C1CN(Cc2cn(Cc3ccc(C)cc3)nn2)CCS(=O)(=O)N1Cc1ccc(C)cc1 (stereo not drawn) | 10 | / | 15 | 6 | / | / | / | /
Cc1ccc(OCC(=O)N(Cc2ccccc2)c2ccccn2)cc1 | -5 | 2 | 0 | 52* | 2 | -4 | 13 | -5
CN(C)[C@H]1CCN(c2ccc3c(c2)OCCCN(C2CC2)S3(=O)=O)C1 | 7 | / | 9 | 0 | / | / | / | /
O=C(Nc1c(-c2ccc3c(c2)OCO3)[nH][nH]c1=O)c1cccc(C(F)(F)F)c1 | 2 | 3 | 14 | 20* | 8 | 2 | -11 | -3
Cc1ccc(/C=N/Nc2ccc(C(=O)O)cc2)o1 | 1 | 5 | -1 | -1 | 1 | / | / | /
CCC(=O)Nc1c2c(nn1-c1ccc(OC)cc1)CS(=O)C2 (stereo not drawn) | 6 | -3 | 0 | -2 | 2 | / | / | /
CC[C@@]1(O)C(=O)OCc2c1cc1n(c2=O)Cc2cc3c(N)cccc3nc2-1 | -11 | -1 | -1 | 23* | 7 | 14* | -50 | 10
O=C(CSc1ccccc1)N1CCCC(N2CCN(c3ccc(F)cc3)CC2)C1 (stereo not drawn) | 4 | 0 | 0 | -1 | -1 | / | / | /
O=C(COC(=O)COc1ccc(Cl)cc1Cl)NC1CCS(=O)(=O)C1 (stereo not drawn) | 1 | 1 | -2 | -2 | 5 | / | / | /
Cc1ccc(S(=O)(=O)N(C)/N=C2/C(=O)N(CC(=O)O)c3ccccc32)cc1 | 2 | 0 | -1 | 4 | -13 | / | / | /
Cc1cccc(N(C(=O)CNC(=O)c2ccco2)C(C(=O)NC2CCCC2)c2ccncc2)c1C (stereo not drawn) | 0 | 4 | 0 | 3 | 8 | / | / | /
O=C(/C=C/c1cccc(F)c1)Nc1ccc(S(=O)(=O)N2CCOCC2)cc1 | 0 | 0 | 4 | -2 | -5 | / | / | /
SMILES | MBD2 DNA inh | Rin1 Abl inh | UHRF1 MBD2 ctr | LEDGF integ inh | TCR-CD3 inh | IN multimer act | TRFRET interf | IN-LEDGF confirm
CCOc1ccc(NC(=O)Nc2cc(-c3ccccc3)sc2C(=O)OC)cc1 | 6 | -1 | -2 | 21* | 8 | 1 | -5 | -2
Cc1cc(OCC(=O)NCCc2ccc(Cl)cc2)c2c(C)cc(=O)oc2c1 | 0 | 5 | -1 | -3 | 8 | / | / | /
CN1/C(=C\C=Nc2ccc3ccccc3c2)C(C)(C)c2ccccc21 | / | -3 | / | / | / | / | / | /
Cc1noc(/C=C/c2ccco2)c1S(=O)(=O)N1CCC(C(=O)NCc2ccco2)CC1 | -8 | -4 | 1 | 33* | 1 | 3 | -9 | 1
O=C(CCc1n[nH]c(=O)[nH]c1=O)N/N=C/c1ccco1 | 4 | -1 | 8 | 15* | 10 | -1 | 4 | 5
C/C(=N/NC(=O)c1ccc(-c2ccccc2)cc1)c1cc(O)cc(O)c1 | -3 | 1 | 0 | -1 | -3 | / | / | /
O=[N+]([O-])c1ccc(NCCN2CCOCC2)c([N+](=O)[O-])c1 | -9 | -1 | -6 | -3 | -1 | / | / | /
O=S1(=O)c2ccc(N3CCSCC3)cc2Oc2ccccc2CN1Cc1cn(Cc2ccc(Cl)cc2)nn1 | 3 | / | 0 | -1 | / | / | / | /
CCC(CC)C(=O)N(C)c1c(C)nc2c(OCc3ccc(C#N)cc3)cccn12 | -1 | 4 | -1 | 15* | -5 | -2 | 9 | -7
Cc1cccc(C(=O)N=c2c(C#N)cc3c(=O)n4cccc(C)c4nc3n2Cc2ccco2)c1 | -10 | 1 | 0 | 17* | 8 | 2 | -11 | 35*
O=C(Cn1cc(COc2ccc(-n3cccc3)cc2)nn1)NS(=O)(=O)c1ccccc1C(F)(F)F | 1 | -2 | 7 | 27* | -1 | 1 | -5 | -14
COC(=O)c1cccc(-c2ccc(C(c3c(C)[nH][nH]c3=O)c3c(C)[nH][nH]c3=O)o2)c1 | -2 | 6 | 15 | 14* | -3 | 0 | 2 | 11
CCn1c2ccccc2c2cc(NC(=O)COC(=O)c3cccc(F)c3F)ccc21 | -1 | / | 0 | -1 | / | / | / | /
CCN1CCN(c2cc(C)c3cc(NC(=S)N4CCOCC4)ccc3n2)CC1 | 6 | -7 | -1 | 21* | 2 | 0 | -2 | -6
CCc1ccc(S(=O)(=O)/N=C2\C=C(NS(=O)(=O)c3ccccc3)C(=O)c3ccccc32)cc1 | -13 | 0 | -2 | 11 | -12 | / | / | /
Cc1ccc(S(=O)(=O)Nc2cc(C(C(=O)OC(C)C)C(=O)C(F)(F)F)c(O)c3ccccc23)c(C)c1 (stereo not drawn) | 2 | 2 | -5 | 14* | -4 | 1 | -4 | -1

Screening results: PubChem, The Scripps Research Institute Molecular Screening Center
